Reference: PubChem BioAssay AID757 (NMMLSC, 2007)
The campaign covered roughly 190,000 compounds. About 520 (0.27%) were called active. Roughly 2% stayed inconclusive and do not appear here. The sample holds actives, similar compounds and a random draw of the others, so the mix is not that of the screen. Unmarked numbers belong to inactive results.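 The calls were made as follows: active = GTP binding activity at least 20 points away from the 100% control level, either lower or higher; inconclusive = compound flagged as likely green fluorescent, judged across all proteins; inactive = the rest.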

Target: Ras-related C3 botulinum toxin substrate 1 (Homo sapiens) (UniProt P63000)
Experiment: compounds altering fluorescent GTP loading on wildtype Rac1 – biochemical, GST-Rac1 beads, flow cytometry, multiplex, primary screen (AID 757)
Conditions: at 10 µM, actives lie on both sides, 0 = cold GTP competed, 100 = untreated

Compared with `Cc1cc(OCCCN2CCN(Cc3ccccc3)CC2)ccc1[N+](=O)[O-]`, `CC1CN(CCCOc2ccccc2-c2ccccc2)CC(C)O1` (stereo not given) is higher in GTP binding activity (% of control): 85% for the first, 94% for the second.

`CN(CC(=O)N1CCN(c2ccccc2)CC1)S(=O)(=O)c1cccs1` and `COc1ccc(N2CCN(C(=O)C3CCN(S(=O)(=O)c4ccc(C)cc4)CC3)CC2)cc1` are the same in GTP binding activity (% of control): 101% for the first, 101% for the second.

Compared with `Cc1cc(C)nc(/N=C2\NC(=O)CC(C(=O)O)N2c2ccc(Cl)cc2Cl)n1` (stereo not given), `CCn1cc(C(=O)Nc2cc(C)ccc2C)c(=O)c2ccc(C)nc21` is higher in GTP binding activity (% of control): 96% for the first, 100% for the second.

Going from `O=C(c1ccc(F)cc1)N1CCCC(c2nc(-c3cccs3)no2)C1` (stereo not given) to `COc1ccc(NC(=O)N2CCCC(c3nc(-c4ccc(F)cc4)no3)C2)cc1` (stereo not given), the GTP binding activity (% of control) rises from 99% to 103%.

First: O=C(NC1CCCCC1)C1CCCN(S(=O)(=O)c2ccc(Br)s2)C1 (stereo not given)
Second: Cc1ccc(NC(=O)NC2CCCCC2)cc1S(=O)(=O)N1CCOCC1
The GTP binding activity (% of control) of the first is higher: 100% for the first, 99% for the second.

Compared with `Cc1cccc(NC(=O)c2cccc(C(F)(F)F)c2)c1`, `COC(=O)c1cc2nc(-c3ccccc3)cc(C(F)(F)F)n2n1` is higher in GTP binding activity (% of control): 98% for the first, 99% for the second.

Going from `CCOC(=O)c1ccc(NC(=S)N2CCCC2)cc1` to `CCCNC(=S)N1CCCC(c2nc3ccccc3[nH]2)C1` (stereo not given), the GTP binding activity (% of control) rises from 96% to 97%.

First: Cc1ccc(N(C(=O)Cc2cccs2)C(C(=O)NCC2CCCO2)c2ccncc2)cc1 (stereo not given)
Second: Cc1ccc(NC(=S)NC(=O)c2ccc(-c3ccccc3)cc2)c(C)c1
The GTP binding activity (% of control) of the first is higher: 108% for the first, 99% for the second.

Going from `COc1cccc(CN(C)CC(=O)NCc2ccccc2Cl)c1OC` to `COc1ccc(OC)c(NC(=O)CN(Cc2ccc(Cl)cc2)S(C)(=O)=O)c1`, the GTP binding activity (% of control) falls from 98% to 97%.

Compared with `COc1ccc(/C=C/C(=O)Nc2cccnc2)cc1OC`, `COc1ccc(NC(=O)c2ccccc2[N+](=O)[O-])cc1OC` is higher in GTP binding activity (% of control): 98% for the first, 105% for the second.

Going from `COc1cc(/C=N/Nc2ccc(C)cc2)cc(Br)c1O` to `COc1ccc(C)cc1NC(=S)Nc1ccccc1SC`, the GTP binding activity (% of control) rises from 97% to 100%.

Going from `O=C(O)COc1ccc(/C=N/O)cc1Br` to `COc1ccc(C)cc1NC(=O)NCc1ccccn1`, the GTP binding activity (% of control) rises from 92% to 103%.

Going from `Cc1nn(CC(=O)Nc2ccc3c(c2)OCO3)c(C)c1[N+](=O)[O-]` to `CCn1ccnc1CN(C)Cc1nc(-c2ccc3c(c2)OCO3)no1`, the GTP binding activity (% of control) falls from 100% to 99%.

Going from `COc1ccc(C2(CNC(=O)Cc3ccc(OC)c(OC)c3)CCCC2)cc1` to `COc1ccc(/C=N/NC(=O)CNC(=O)c2ccc(S(=O)(=O)N3CCCC3)cc2)c(OC)c1`, the GTP binding activity (% of control) rises from 97% to 98%.

Going from `CCCCNC(=O)C1(c2ccc(OC)cc2)CCOCC1` to `CCOC(=O)Cc1ncccc1C(=O)Nc1ccc(OC)cc1`, the GTP binding activity (% of control) falls from 108% to 100%.

Compared with `Cc1cc(NC(=O)CN2C(=O)NC(CCc3ccccc3)C2=O)no1` (stereo not given), `O=C(CN1CCN(Cc2ccc(F)cc2Cl)C1=O)NCc1cccs1` is lower in GTP binding activity (% of control): 100% for the first, 99% for the second.

Compared with `COC(=O)Cn1cc(/C=C/[N+](=O)[O-])c2ccccc21`, `Cc1ccc(OCC(=O)NC(C)c2ccccc2)c([N+](=O)[O-])n1` (stereo not given) is higher in GTP binding activity (% of control): 93% for the first, 98% for the second.

Going from `CC(C)C(C)(C#N)NC(=O)CSc1nncn1-c1ccccc1` (stereo not given) to `Cn1cnnc1SCc1nnc(-c2ccccc2Br)o1`, the GTP binding activity (% of control) falls from 104% to 87%.

Compared with `C/C(=N\OCC(=O)Nc1ccc(Br)cc1)c1cccs1`, `O=C(NNC(=O)c1ccc(Cl)cc1Cl)c1cccs1` is higher in GTP binding activity (% of control): 93% for the first, 96% for the second.

Going from `O=C(NCc1ccco1)c1nn2cccnc2c1Cl` to `Cc1ccc(Cl)cc1NC(=O)c1ccccn1`, the GTP binding activity (% of control) falls from 99% to 90%.

First: O=C(CCC(=O)NNc1nc2ccccc2c2nc(-c3ccccc3)nn12)NCCCN1CCCC1=O
Second: O=C(NCCCN1CCOCC1)c1ccccc1NS(=O)(=O)c1ccc(Br)cc1
The GTP binding activity (% of control) of the first is lower: 96% for the first, 100% for the second.

First: CCOc1ccc(NC(=O)NNC(=O)c2ccc(Cl)cc2Cl)cc1
Second: CC(C)(C)NC(=O)NC(=O)COC(=O)Cc1ccc(Cl)cc1Cl
The GTP binding activity (% of control) of the first is lower: 96% for the first, 101% for the second.

Going from `CN1C(=O)/C(=C/c2ccc(C(=O)NC3CCCC3)cc2)Oc2ccccc21` to `O=C(Nc1cccc(CCc2ccccn2)c1)c1ccc(Cl)cc1`, the GTP binding activity (% of control) falls from 99% to 97%.

Going from `CCn1c(CSc2nc(C)cc(C)n2)nnc1SCC(N)=O` to `CCCCCc1nnc(NC(=O)c2ccc(=O)n(C)n2)s1`, the GTP binding activity (% of control) rises from 95% to 101%.

Compared with `Cc1c(CN2CCCCC2)c(O)n(CCO)c(=O)c1C#N`, `Cc1cc(C)cc(C(=O)NCC(=O)OCC(=O)N2CCCCC2)c1` is higher in GTP binding activity (% of control): 94% for the first, 99% for the second.

Going from `COc1ccc(C)cc1-n1nnnc1SCc1nc2ccccc2c(=O)[nH]1` to `COc1ccc(-n2c(O)c(C=NCC(c3ccco3)N3CCCC3)c3ccccc3c2=O)cc1OC` (stereo not given), the GTP binding activity (% of control) rises from 98% to 102%.

Going from `CCc1ccc(Oc2nc([N+](=O)[O-])nn2C)cc1` to `N#Cc1ccc(CSc2nnc3ccccn23)cc1`, the GTP binding activity (% of control) rises from 98% to 104%.

First: CCOC(=O)N1CCN(Cc2nc(Cc3cccc(C(F)(F)F)c3)no2)CC1
Second: CN(CCN1CCOCC1)Cc1nc(-c2ccc3c(c2)OCO3)no1
The GTP binding activity (% of control) of the first is higher: 99% for the first, 98% for the second.

Compared with `CSCC(NS(=O)(=O)c1ccc(C)cc1)C(=O)O` (stereo not given), `Cc1ccc(C(=O)CS(C)(=O)=O)cc1` is lower in GTP binding activity (% of control): 104% for the first, 101% for the second.

First: Cc1noc(C)c1CCC(=O)O
Second: CC1(C)OC(=O)C(=CNC(CO)C(=O)O)C(=O)O1 (stereo not given)
The GTP binding activity (% of control) of the first is lower: 97% for the first, 100% for the second.

Going from `O=C(C1CCCN1S(=O)(=O)c1ccc(Br)cc1)N1CCOCC1` (stereo not given) to `CN(C)S(=O)(=O)c1ccc(NC(=O)N2CCOCC2)cc1`, the GTP binding activity (% of control) rises from 97% to 100%.

First: O=C(CNC(=O)c1cc(=O)[nH]c2ccccc12)Nc1ccc(F)c(F)c1
Second: COc1c(F)c(F)c(C(=O)O)c(Nc2ccccc2C)c1F
The GTP binding activity (% of control) of the first is lower: 97% for the first, 101% for the second.

Compared with `CC(C)OC(=O)Cn1nc(C(F)(F)F)c2c1CCCC2`, `COc1ncnc2sc3c(c12)CCCC3` is higher in GTP binding activity (% of control): 93% for the first, 104% for the second.

Going from `CCN(CC)C(=O)CS(=O)CC(=O)Nc1cc(OCCOC)c(Cl)cc1Cl` (stereo not given) to `CCN(CC)CCCNC(=O)Cn1cnc2sc(C)c(S(=O)(=O)N3CCN(c4ncccn4)CC3)c2c1=O`, the GTP binding activity (% of control) falls from 103% to 93%.

First: S=c1[nH]nc(/C=C/c2ccccc2)o1
Second: CCOc1ccccc1N=C1NC(=O)CS1
The GTP binding activity (% of control) of the first is lower: 93% for the first, 96% for the second.

Going from `CC(=O)Cn1ncc(N2CCOCC2)c(Br)c1=O` to `CC(=O)NCCC(=O)Nc1cc(S(=O)(=O)N2CCOCC2)ccc1N1CCOCC1`, the GTP binding activity (% of control) rises from 95% to 100%.

First: O=C(CSc1nn(-c2ccc(F)cc2)c(=S)s1)NC1CCS(=O)(=O)C1 (stereo not given)
Second: CCOc1ccc(-n2cnnn2)cc1S(=O)(=O)N1CCC(C)CC1C (stereo not given)
The GTP binding activity (% of control) of the first is higher: 104% for the first, 97% for the second.

Compared with `CC/C(O)=C1\C(=O)CC(C)(C)CC1=NCCc1nc2ccccc2[nH]1`, `COCCN1C(=O)c2oc3c(C)cc(C)cc3c(=O)c2C1c1cccc(O)c1` (stereo not given) is lower in GTP binding activity (% of control): 106% for the first, 104% for the second.

First: Cc1nc2ccc(NC(=S)N3CCC(C)CC3)cc2nc1C
Second: CC(C)(C)c1ccc(C(=O)CSc2ncn[nH]2)cc1
The GTP binding activity (% of control) of the first is lower: 100% for the first, 105% for the second.

Going from `CC1(C)CN=C(N2CCN(c3ncnc4sc5c(c34)CCCC5)CC2)S1` to `N/C(=N\OC(=O)c1ccc2c(c1)OCO2)c1ccc(Br)cc1`, the GTP binding activity (% of control) falls from 99% to 94%.

First: O=C1c2oc3ccccc3c(=O)c2C(c2cccc(O)c2)N1c1ccccn1 (stereo not given)
Second: CNc1[nH]ncc1[N+](=O)[O-]
The GTP binding activity (% of control) of the first is higher: 106% for the first, 95% for the second.

For `COc1cc(/C=N/NC(=S)Nc2cccnc2)cc(OC)c1O`, the GTP binding activity (% of control) was 77% (active).
With `COc1ccc(C2(CNC(=O)C(c3ccccc3)c3ccccc3)CCOCC2)cc1OC` the GTP binding activity (% of control) was 123% [activator] (active).
With `CCC/C(O)=C1\C(=O)CC(C)(C)CC1=Nc1ccccc1OC` the GTP binding activity (% of control) was 125% [activator] (active).
In the case of `COc1ccc(/C=N/Nc2ncnc3sc4c(c23)CCCC4)cc1O`, the GTP binding activity (% of control) was 77% (active).
With `O=C1c2oc3ccc(Br)cc3c(=O)c2C(c2cccc(F)c2)N1CCO` (stereo not given) the GTP binding activity (% of control) was 123% [activator] (active).
`COc1ccc(NC(=O)c2cc3nc(-c4ccccc4)cc(C)n3n2)cc1OC` was tested, and the GTP binding activity (% of control) was 78% (active).
With `Cc1ccc(Nc2c(F)c(F)c(F)c(F)c2C(=O)O)c(C)c1` the GTP binding activity (% of control) was 154% [activator] (active).
In the case of `Cc1ccc(SC(CC(=O)c2ccc(C(C)(C)C)cc2)C(=O)O)cc1` (stereo not given), the GTP binding activity (% of control) was 79% (active).
